Experimental data published in PubChem BioAssay AID588413 (Sanford-Burnham Center for Chemical Genomics, 2011).
Among all 340,000 compounds or so, about 2,500 (0.74%) were called active. The sample holds actives, similar compounds and a random draw of the others, so the mix is not that of the screen.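 Rule for the calls: active = inhibition above about 55% (limit read from the data); inactive = the rest.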

Assay: Gli-Sufu pathway antagonists, primary screen, luciferase luminescence, Sufu-KO-LIGHT cells, uHTS (AID 588413);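 note: 0% = DMSO-treated cells and 100% = wells with medium but no cells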
Conditions: Sufu-KO-LIGHT fibroblasts, Gli luciferase reporter luminescence; at 5 µM; stronger effect = higher value

With COc1ccc(Nc2ncnc3ccc(Br)cc23)c(OC)c1 as the molecule, how does the inhibition read?
Its inhibition is 26.3% (inactive).

For CC(=O)c1c(C)[nH]c(C(=O)OCC(=O)Nc2sc3c(c2C#N)CCCC3)c1C, which inhibition is on record?
Its inhibition is 69.3% (active).

With CC1=Nn2c(nnc2-c2ccccc2)SC1 as the molecule, how does the inhibition read?
Its inhibition is 5.28% (inactive).

For CCOC(=O)C(CO)NC(=O)C1(NC(C)=O)CCCC1 (stereo unspecified), which inhibition is on record?
Its inhibition is -2.14% (inactive).

Which inhibition does the source give for c1ccc(-n2nnnc2N2CCOCC2)cc1 here?
The inhibition was 94.8% (active).

For CCN(CC)S(=O)(=O)c1ccc(N(C)Cc2cccc(OC)c2OC)nc1, which inhibition is on record?
The inhibition was 1.8% (inactive).

For COc1ccc(NC(=O)NNC(=O)COc2cc(C)c(Cl)c(C)c2)c(OC)c1, which inhibition is on record?
The inhibition was -3.14% (inactive).

Which inhibition does the source give for CCc1ccc(C(=O)C(C)OC(=O)CN2C(=O)NC3(CCCC3)C2=O)cc1 (stereo unspecified) here?
The inhibition was -24.9% (inactive).

Which inhibition does the source give for C/C(CC(=O)N1CCN(C=O)CC1)=N\NC(=O)c1ccc(Br)cc1 here?
Its inhibition is 3.23% (inactive).

With COc1ccc(S(=O)(=O)N2CCCC(C(=O)NCCCn3ccnc3)C2)cc1OC (stereo unspecified) as the molecule, how does the inhibition read?
Its inhibition is 15.1% (inactive).

With Cn1c(=O)n(C)c2cc(CNc3ccc(N4CCOCC4)c(C(=O)O)c3)ccc21 as the molecule, how does the inhibition read?
The inhibition was 5.36% (inactive).

With Cc1ccc(NC(=O)c2ccc(CSc3ncnc4nc[nH]c34)cc2)c(C)c1 as the molecule, how does the inhibition read?
The inhibition was -3.19% (inactive).

Which inhibition does the source give for CC1CCN(Cc2nc3c(c(=O)n(C)c(=O)n3C)n2CCc2ccccc2)CC1 here?
Its inhibition is 0.83% (inactive).

With CC(=O)Nc1cccc(OCC(=O)/C=C2\N(C)c3ccccc3C2(C)C)c1 as the molecule, how does the inhibition read?
Its inhibition is 56.5% (active).

Which inhibition does the source give for C=CC(=O)Nc1ccc(Nc2ccnc(Nc3ccc(N4CCN(C)CC4)cc3)n2)cc1 here?
The inhibition was 21.8% (inactive).

With CCN1/C(=C/c2ccc3ccc(C)cc3[n+]2CC)Sc2ccccc21 as the molecule, how does the inhibition read?
Its inhibition is 79.4% (active).

For COC(=O)c1c(C)[nH]c(C(=O)NCCc2ccc(S(N)(=O)=O)cc2)c1C, which inhibition is on record?
The inhibition was -12.2% (inactive).

For CCN(CC(=O)Nc1ccccc1C(F)(F)F)C(=O)C1CCN(C(=O)Nc2ccccc2)CC1, which inhibition is on record?
Its inhibition is 7.33% (inactive).

For CC1(C)Cc2c(cnn2-c2cccc(F)c2)C(NC(=O)c2cc[n+]([O-])cc2)C1 (stereo unspecified), which inhibition is on record?
Its inhibition is -1.99% (inactive).

For COc1ccc(N2C(=O)/C(=C\c3ccco3)N=C2SCC(N)=O)cc1Cl, which inhibition is on record?
The inhibition was 5.71% (inactive).

For Cc1ccc(C(=O)NCC(=O)O)s1, which inhibition is on record?
The inhibition was -7.96% (inactive).

Which inhibition does the source give for COc1ccc(CNC(=O)CN(c2ccc(OC)c(Cl)c2)S(=O)(=O)c2ccc(C)cc2)cc1 here?
Its inhibition is -11.6% (inactive).

With COC(=O)Cc1nc2c(N)nc(N)nc2[nH]c1=O as the molecule, how does the inhibition read?
The inhibition was 5.09% (inactive).

With NC(=O)CC(NC(=O)Cc1ccc(Br)cc1)c1ccc(NC2CC3CCC2C3)c([N+](=O)[O-])c1 (stereo unspecified) as the molecule, how does the inhibition read?
Its inhibition is 19% (inactive).

For CCN(CC)S(=O)(=O)c1ccc(N(C)Cc2ccc(C(F)(F)F)cc2)nc1, which inhibition is on record?
Its inhibition is 17.7% (inactive).

For Cc1cc(NC(=O)c2cccc(N3C(=O)CCC3=O)c2)no1, which inhibition is on record?
The inhibition was 98.8% (active).

With Cn1nccc1C(=O)NC1CCCc2c1cnn2-c1ccc(F)cc1F (stereo unspecified) as the molecule, how does the inhibition read?
The inhibition was 73% (active).

For c1ccc(Cc2cc[n+](Cc3ccccc3)cc2)cc1, which inhibition is on record?
The inhibition was 20.7% (inactive).

Which inhibition does the source give for CC1=NNC(=O)C1CCC(=O)N/N=C(\C)c1ccc(Cl)cc1 (stereo unspecified) here?
Its inhibition is 3.52% (inactive).

For COc1ccc(CCNc2ncnc3c2nnn3Cc2ccccc2)cc1, which inhibition is on record?
The inhibition was 4.12% (inactive).

For CC(C)OCC(O)CN1CCN(C(c2ccccc2)c2ccccc2)CC1 (stereo unspecified), which inhibition is on record?
Its inhibition is 76.8% (active).

Which inhibition does the source give for CCCn1cc(S(=O)(=O)c2ccc(C)cc2)c(=O)c2cc(OCC)ccc21 here?
Its inhibition is 32.4% (inactive).

Which inhibition does the source give for O=C(CN(CC1CCCO1)C(=O)CNS(=O)(=O)c1ccc(F)cc1)NCc1ccco1 (stereo unspecified) here?
The inhibition was 0.03% (inactive).

With O=C(NNS(=O)(=O)Cc1ccccc1)c1ccc([N+](=O)[O-])cc1 as the molecule, how does the inhibition read?
The inhibition was -11.2% (inactive).

With CN(Cc1ccc(CNC[C@H]2O[C@@H](n3cnc4c(N)ncnc43)[C@H](O)[C@@H]2O)o1)S(C)(=O)=O as the molecule, how does the inhibition read?
Its inhibition is -0.83% (inactive).

With Cn1c(N)c(C(=O)COC(=O)/C=C/c2ccc(OC(F)F)cc2)c(=O)n(C)c1=O as the molecule, how does the inhibition read?
The inhibition was 5.01% (inactive).

For OCC1(Cc2ccccc2C(F)(F)F)CCN(Cc2cccc3cnccc23)CC1, which inhibition is on record?
The inhibition was 25.5% (inactive).

Which inhibition does the source give for Cc1oc2c(c1C(=O)N1CCOCC1)C(=O)c1ccccc1C2=O here?
The inhibition was 87% (active).

Which inhibition does the source give for CCn1nc(C(=O)Nc2ccc(N3CCOCC3)cc2)c2ccccc2c1=O here?
The inhibition was 6.24% (inactive).

For NS(=O)(=O)c1ccc(CCNC(=O)CCCn2c(SCC(=O)N3CCCC3)nc3ccsc3c2=O)cc1, which inhibition is on record?
The inhibition was 79.4% (active).

For CCOc1cccc(/C=N/NC(=S)NCCN2CCOCC2)c1O, which inhibition is on record?
Its inhibition is 81.1% (active).

Which inhibition does the source give for COc1ccc(CCNC(=O)CSc2nc3[nH]ncc3c(=O)n2-c2cccc(C(F)(F)F)c2)cc1OC here?
Its inhibition is 0.76% (inactive).

Which inhibition does the source give for N#CCC(=O)NC(=O)NCC1CC1 here?
The inhibition was -8.84% (inactive).

Which inhibition does the source give for O=C(CCc1ccccc1)Nc1ccnn1C1CCN(Cc2ccc(OCCO)cc2)CC1 here?
The inhibition was 11.7% (inactive).

With COc1cccc(-n2cc3c(c2-c2ccccc2)c(=O)n(C)c(=O)n3C)c1 as the molecule, how does the inhibition read?
The inhibition was 1.34% (inactive).

With O=S(=O)(Cc1ccc(Cl)cc1Cl)c1ccc(Cl)cc1 as the molecule, how does the inhibition read?
Its inhibition is -10.2% (inactive).

For CCCCn1nc(C(=O)OCC(=O)Nc2sccc2C(N)=O)c2ccccc2c1=O, which inhibition is on record?
The inhibition was -33% (inactive).

For Brc1ccc2nc(N3CCCC3)sc2c1, which inhibition is on record?
Its inhibition is -88.5% (inactive).

For COc1cc(C(=O)OC(C)C(=O)NCC2CCCCC2)cc(NC(=O)c2ccco2)c1OC (stereo unspecified), which inhibition is on record?
Its inhibition is 61.1% (active).

Which inhibition does the source give for O=C(NOCc1ccccc1)c1cccc([N+](=O)[O-])c1 here?
Its inhibition is -14.1% (inactive).

Which inhibition does the source give for COc1ccccc1CNC(=O)C1CCN(S(C)(=O)=O)CC1 here?
The inhibition was -3.13% (inactive).

Which inhibition does the source give for Nc1ccc(C(=O)N2CCN(S(=O)(=O)c3ccc(Cl)cc3)CC2)cc1[N+](=O)[O-] here?
The inhibition was 98.7% (active).

Which inhibition does the source give for CCOc1ccc(S(=O)(=O)NCc2ccc3c(c2)OCO3)cc1C here?
Its inhibition is -7.28% (inactive).

For COc1ccccc1/C=C/CN1CCC(CO)(Cc2ccccc2)CC1, which inhibition is on record?
The inhibition was 65.4% (active).

With Cc1[nH]nc(-c2ccc(OCc3cnn(-c4ccccc4)c3)cc2O)c1Oc1ccc(Cl)cc1 as the molecule, how does the inhibition read?
Its inhibition is 4.97% (inactive).

With O=C1Cc2ccccc2Sc2ccc(Cl)cc21 as the molecule, how does the inhibition read?
Its inhibition is 3% (inactive).

Which inhibition does the source give for C[C@@H]1NS(=O)(=O)c2cc(Cl)ccc2O[C@@H]1c1ccccc1 here?
Its inhibition is -5.11% (inactive).

With C/C(N)=C(\C#N)C(=O)NCCc1ccccn1 as the molecule, how does the inhibition read?
Its inhibition is -1.25% (inactive).

For Cc1ccc(-n2c(O)c(C=Nc3ccc(S(=O)(=O)Nc4ncccn4)cc3)c3ccccc3c2=O)cc1C, which inhibition is on record?
The inhibition was -0.18% (inactive).

Which inhibition does the source give for CC(=O)N1c2ccc(S(=O)(=O)N3CCCC(C(=O)Nc4cccc(Cl)c4)C3)cc2CC1C (stereo unspecified) here?
Its inhibition is -0.91% (inactive).

For Cc1nn(C)c(C)c1S(=O)(=O)N1CCC(CO)(Cc2ccc(Cl)cc2)CC1, which inhibition is on record?
The inhibition was 8.21% (inactive).
